Records with an inconclusive call do not appear. Calls of active or inactive are those of the source. Unless noted, calls come from the whole dose curve.
How the values were obtained:
[1] = target: Peroxisome proliferator-activated receptor gamma (Homo sapiens) (UniProt P37231); assay: qHTS assay for small molecule agonists of peroxisome proliferator-activated receptor gamma signaling (AID 588536; active = well fitted curve in the direction sought with a large enough effect in the signal ratio, with a control signal flat, not every such curve was filed as active; the % refers to the signal ratio;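 note: 0% = DMSO basal wells and 100% = rosiglitazone at 2 µM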)
Procedure, shortened: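 PPAR-gamma-UAS-bla HEK293 cells in medium with 1% charcoal/dextran-treated FBS were exposed to compounds for 16 h at 37 C. Beta-lactamase activity was read with CCF4 substrate (405 nm excitation, 460/530 nm emission).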

[2] = target: Peroxisome proliferator-activated receptor gamma (Homo sapiens) (UniProt P37231); assay: qHTS assay for small molecule antagonists of peroxisome proliferator-activated receptor gamma signaling (AID 588537; active = well fitted inhibition curve with a large enough effect in the signal ratio, with a control signal flat, not every such curve was filed as active; the % refers to the signal ratio;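 note: reporter cells co-stimulated with 50 nM rosiglitazone agonist during compound treatment; % of control where 0% means no effect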)
Procedure, shortened: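 PPAR-gamma-UAS-bla HEK293 cells (3000/well, 1% charcoal/dextran-stripped FBS) were preincubated 6-6.5 h at 37 C, given titrated compounds, then stimulated with 50 nM rosiglitazone for 16 h. Beta-lactamase activity was read with CCF4 dye; IC50 came from Hill fits.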

[3] = target: Vitamin D3 receptor (Homo sapiens) (UniProt P11473); assay: qHTS assay for small molecule antagonists of vitamin D receptor signaling (AID 588541);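 note: receptor activated by calcitriol during compound treatment; series mostly up to about 77 µM; % is set by controls: 0 for no effect and ±100 for the full control effect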
Procedure, shortened: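 VDR-UAS-bla HEK293T cells (2000/well, 2% charcoal-stripped FBS) were treated with titrated compounds plus 1-alpha,25-dihydroxyvitamin D3 (50 nM or 3 nM final) for 16 h at 37 C. CCF4 beta-lactamase fluorescence was read; Hill fits gave IC50.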

[4] = target: Vitamin D3 receptor (Homo sapiens) (UniProt P11473); assay: qHTS assay for small molecule agonists of vitamin D receptor signaling (AID 588543);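 note: 0% = DMSO basal and 100% = reference agonist control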
Procedure, shortened: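 Reporter cells (HEK293T, VDR-UAS-bla) were seeded in medium with 2% charcoal-stripped serum and incubated 5 h, then compounds in concentration series were added for 16 h at 37 °C. Stimulation was scaled between DMSO basal and 50 nM 1α,25-dihydroxyvitamin D3.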

[5] = target: Thyroid hormone receptor beta (Homo sapiens) (UniProt P10828); assay: qHTS assay for small molecule antagonists of thyroid hormone receptor beta signaling (AID 588547; active = well fitted inhibition curve with a large enough effect in the signal ratio, with a control signal flat, not every such curve was filed as active; the % refers to the signal ratio;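 note: cells stimulated with 0.4 nM T3 agonist during compound exposure; series mostly up to about 77 µM; % is set by controls: 0 for no effect and ±100 for the full control effect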); conditions: TR-UAS-bla HEK293, beta-lactamase ratio, antagonist mode, 18 h
Procedure, shortened: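 TR-UAS-bla GripTite HEK293 cells in 2% charcoal/dextran FBS medium were preincubated 4 h at 37 C, given compound (0.59 nM to 92 uM) plus 0.4 nM T3 (final) for 18 h, then CCF4 for 2 h at RT; Hill fit gave IC50.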

[6] = qHTS assay for small molecule agonists of the antioxidant response element (ARE) signaling pathway (AID 651741; active = well fitted activation curve with a large enough effect in the signal ratio; the % refers to the signal ratio; note: % of control where 0% means no effect)
Procedure, shortened: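 ARE-bla HepG2 cells (beta-lactamase reporter under ARE control) were plated at 2,000 cells/well, preincubated 5 h at 37 C/5% CO2, then treated with DMSO-dissolved compounds for 16 h at 37 C; LiveBLAzer B/G FRET substrate added, fluorescence read after 2 h at room temperature.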

[7] = target: Bile acid receptor (Homo sapiens) (UniProt Q96RI1); assay: qHTS assay for small molecule antagonists of farnesoid X receptor signaling (AID 588526); note: % is set by controls: 0 for no effect and ±100 for the full control effect
Procedure, shortened: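 Concentration-response titrations were fitted to the Hill equation for half-maximal inhibition and maximal response, with data normalised to 50 uM chenodeoxycholic acid and DMSO control wells. Cells: FXR-UAS-bla HEK293T, dialyzed FBS.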

[8] = qHTS assay for small molecule activators of the p53 signaling pathway (AID 651743; active = well fitted activation curve with a large enough effect in the signal ratio, not every such curve was filed as active; the % refers to the signal ratio; note: series mostly up to about 92 µM; % of control where 0% means no effect); conditions: HCT-116 p53RE-bla, beta-lactamase FRET ratio, 16 h; activation: stronger effect = higher value
Procedure, shortened: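 p53RE-bla HCT-116 cells with a stably integrated beta-lactamase reporter under p53 response elements were plated, rested 5 hours at 37 C/5% CO2, then exposed to compounds in DMSO for 16 hours at 37 C. LiveBLAzer B/G FRET substrate was read after 2 hours at room temperature.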

Chain of Vitamin D3 receptor (Homo sapiens) (P11473 whole entry, looked up): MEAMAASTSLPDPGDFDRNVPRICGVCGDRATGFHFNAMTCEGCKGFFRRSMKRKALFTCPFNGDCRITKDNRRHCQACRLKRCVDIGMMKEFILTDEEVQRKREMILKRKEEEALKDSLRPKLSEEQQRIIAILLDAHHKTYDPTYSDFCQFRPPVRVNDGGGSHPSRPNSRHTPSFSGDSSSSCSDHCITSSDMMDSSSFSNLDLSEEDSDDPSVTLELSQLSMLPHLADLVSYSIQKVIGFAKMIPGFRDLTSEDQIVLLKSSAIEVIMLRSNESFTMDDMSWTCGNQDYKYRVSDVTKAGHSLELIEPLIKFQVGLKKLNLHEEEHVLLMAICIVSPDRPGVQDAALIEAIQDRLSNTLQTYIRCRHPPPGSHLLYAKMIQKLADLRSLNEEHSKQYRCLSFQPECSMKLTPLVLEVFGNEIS
Chain of Bile acid receptor (Homo sapiens) (Q96RI1 whole entry, looked up): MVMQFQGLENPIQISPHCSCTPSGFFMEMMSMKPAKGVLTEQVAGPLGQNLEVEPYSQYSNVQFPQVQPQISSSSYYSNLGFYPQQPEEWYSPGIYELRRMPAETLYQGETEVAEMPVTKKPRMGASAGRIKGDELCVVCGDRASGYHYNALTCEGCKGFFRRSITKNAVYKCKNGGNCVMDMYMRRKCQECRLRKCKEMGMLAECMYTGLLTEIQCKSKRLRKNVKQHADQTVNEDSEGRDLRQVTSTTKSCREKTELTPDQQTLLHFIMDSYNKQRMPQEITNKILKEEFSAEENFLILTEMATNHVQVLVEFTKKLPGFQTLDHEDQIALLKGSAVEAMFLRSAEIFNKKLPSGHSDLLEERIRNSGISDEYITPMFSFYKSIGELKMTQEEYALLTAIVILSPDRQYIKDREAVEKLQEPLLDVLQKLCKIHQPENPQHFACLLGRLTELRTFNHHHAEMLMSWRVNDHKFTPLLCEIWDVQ
Chain of Peroxisome proliferator-activated receptor gamma (Homo sapiens) (P37231 whole entry, looked up): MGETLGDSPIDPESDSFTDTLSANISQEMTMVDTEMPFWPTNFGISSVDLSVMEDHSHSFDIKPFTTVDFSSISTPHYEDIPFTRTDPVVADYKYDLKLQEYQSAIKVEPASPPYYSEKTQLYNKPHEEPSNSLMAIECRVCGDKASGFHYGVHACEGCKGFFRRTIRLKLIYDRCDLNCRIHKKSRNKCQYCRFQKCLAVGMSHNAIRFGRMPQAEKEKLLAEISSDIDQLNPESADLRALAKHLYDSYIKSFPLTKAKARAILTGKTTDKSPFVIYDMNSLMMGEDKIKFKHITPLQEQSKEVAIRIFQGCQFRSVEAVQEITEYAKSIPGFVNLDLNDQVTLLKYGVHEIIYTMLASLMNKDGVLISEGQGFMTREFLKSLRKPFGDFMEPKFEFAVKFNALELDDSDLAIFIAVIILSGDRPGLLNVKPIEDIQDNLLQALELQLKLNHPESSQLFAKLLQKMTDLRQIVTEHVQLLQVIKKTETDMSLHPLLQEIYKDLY
Chain of Thyroid hormone receptor beta (Homo sapiens) (P10828 whole entry, looked up): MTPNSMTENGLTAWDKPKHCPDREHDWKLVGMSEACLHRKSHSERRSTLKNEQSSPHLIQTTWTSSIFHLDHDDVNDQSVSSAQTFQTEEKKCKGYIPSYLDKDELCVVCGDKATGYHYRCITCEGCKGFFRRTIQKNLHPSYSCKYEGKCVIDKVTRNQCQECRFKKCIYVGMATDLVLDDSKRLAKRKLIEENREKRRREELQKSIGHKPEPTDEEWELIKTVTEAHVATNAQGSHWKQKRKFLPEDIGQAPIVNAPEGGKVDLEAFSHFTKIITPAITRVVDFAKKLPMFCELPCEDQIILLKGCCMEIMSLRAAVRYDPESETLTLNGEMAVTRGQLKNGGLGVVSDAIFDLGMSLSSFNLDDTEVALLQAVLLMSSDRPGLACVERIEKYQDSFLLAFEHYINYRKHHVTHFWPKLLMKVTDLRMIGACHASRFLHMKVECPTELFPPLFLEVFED

CC(C)C(=O)OCC(C)(C)C(O)C(C)C (stereo not drawn)
inactive: outcome [1] | Potency [2] | Potency [3] | outcome [4] | activity change % (negative = inhibition) [5] -5.03% | Potency [6]

CCCCCCCCCCCO
inactive: Potency [7] | Potency [3] | outcome [4] | activation [8] 1.01%

c1cc(-c2ccncc2)ccn1
inactive: outcome [1] | Potency [2] | Potency [3] | outcome [4] | activity change % (negative = inhibition) [5] -17.5% | activation [8] -5.33%

CC(C)(C)c1cccc(C(C)(C)C)c1O
inactive: Potency [2] | Potency [6] | activation [8] -0.526%

Cc1cc(C)c(N)c(Cl)c1
inactive: outcome [1] | Potency [2] | Potency [3] | outcome [4] | activity change % (negative = inhibition) [5] -1.82% | Potency [6]

C[Si]1(C)O[Si](C)(C)O[Si](C)(C)O[Si](C)(C)O[Si](C)(C)O1
inactive: outcome [1] | Potency [2] | outcome [4] | Potency [6] | activation [8] 1.25%

C=CC(=O)OCC[N+](C)(C)C
inactive: Potency [7] | Potency [2] | Potency [3] | outcome [4] | activity change % (negative = inhibition) [5] -9.01% | Potency [6] | activation [8] 2.09%

C/C(=C\C(C)CC(C)CC(C)C)C1CC(=O)OC1=O (stereo not drawn)
inactive: Potency [3] | outcome [4] | activity change % (negative = inhibition) [5] 0.311% | activation [8] -3.07%

CC(C)CCCCCOC(=O)CS
inactive: outcome [1] | Potency [2] | activity change % (negative = inhibition) [5] -8.58% | Potency [6]

CC(=O)/C=C/C1C(C)=CCCC1(C)C (stereo not drawn)
inactive: Potency [7] | outcome [1] | Potency [3] | outcome [4] | activity change % (negative = inhibition) [5] 5.94% | Potency [6] | activation [8] -1.49%

OC1CCCCCCCCCCC1
inactive: outcome [1] | Potency [2] | Potency [6]

c1ccc(OCCOc2ccccc2)cc1
inactive: outcome [1] | Potency [2] | Potency [3] | outcome [4] | activity change % (negative = inhibition) [5] 5.59% | Potency [6] | activation [8] 2.08%

O=C(OCCOCCOC(=O)c1ccccc1)c1ccccc1
inactive: outcome [1] | Potency [2] | Potency [3] | outcome [4] | activity change % (negative = inhibition) [5] 0.94% | activation [8] 0.877%

Nc1nc(N)nc(-c2ccccc2)n1
inactive: outcome [1] | activity change % (negative = inhibition) [5] 13.3% | Potency [6]

Fc1ccc(Br)cc1
inactive: Potency [3] | outcome [4] | activation [8] -1.54%

CC1=CC2C3CC(C=C3C)C2C1 (stereo not drawn)
inactive: outcome [1] | Potency [2] | Potency [3] | Potency [6]

COC(=O)c1ccccc1C(=O)O
inactive: outcome [1] | Potency [2] | outcome [4] | activity change % (negative = inhibition) [5] -12.2% | activation [8] -3.42%

OCCOCCOCCOCCO
inactive: outcome [4] | Potency [6] | activation [8] 0.49%

CC(C)(C)C1CCC(O)CC1 (stereo not drawn)
inactive: Potency [2] | Potency [3] | outcome [4] | activity change % (negative = inhibition) [5] -2.02% | Potency [6] | activation [8] -3.97%

C[N+](C)(C)CC(O)CCl (stereo not drawn)
inactive: outcome [1] | Potency [3] | outcome [4] | activity change % (negative = inhibition) [5] -6.17% | activation [8] 0.454%

C=CCCCCCCCCC=O
inactive: outcome [1] | Potency [2] | Potency [3] | outcome [4] | activity change % (negative = inhibition) [5] 19.2% | activation [8] 3.83%

Source: PubChem BioAssay (NCATS)
